Results on 23 molecules are retold here after PubChem BioAssay.

Test [1] can be described thus: LFS_MB_2R medulloblastoma cell growth inhibition, synergistic combos for chromothripsis tumors, cisplatin combos (AID 1671457).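 Note: cells exposed to compound for four days before readout.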 The settings on record: LFS_MB_2R medulloblastoma cells, stronger effect = higher value.
Test [2] is described as follows: UWB1.289_BRCA1 ovarian cancer growth, cell-based, BGB or cisplatin combinations (AID 1671459). The settings on record: UWB1.289 BRCA1 ovarian carcinoma, drug combinations, stronger effect = higher value.
Test [3] is described as follows: human astrocyte viability loss, single and combined drugs, cytotoxicity control for chromothriptic childhood tumor combination screen, cell-based, BGB or cisplatin IC20 combos (AID 1671460).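 Note: cells exposed to compounds for 96 hours before viability readout; 0% = vehicle and 100% = killing control.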 The settings on record: Human astrocytes, drug combinations, stronger effect = higher value.
Test [4] is described as follows: kinase inhibitors against Plasmodium liver-stage infection, cell-based, known kinase inhibitor set, luminescence, hepatoma host viability (AID 624392; call rule not given here;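 note: infected cells incubated roughly two days before readout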). The settings on record: Plasmodium liver stage in hepatoma cells, luciferase luminescence, concentration not given here; liver cell % of control: measured here: host liver cell viability; parasite % of control: stronger effect = lower value.

Test [5] can be described thus: circadian clock period modulators, cell-based, LOPAC library, luminescence reporter (AID 2774; call rule not given here;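 note: values are relative to mean of DMSO wells on each plate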). The settings on record: circadian reporter cells, at 7 µM, actives lie on both sides.
The test system of test [6] is Hepatitis C virus NS3 helicase. In words: HCV NS3 helicase inhibitors, primary screen, biochemical, fluorescence polarization, LOPAC1280 library (AID 687035; in the data active = inhibition above about 37%). The settings on record: Purified HCV NS3 helicase, Cy5-dT15 ssDNA binding fluorescence polarization; stronger effect = higher value; concentration not given here.
Test [7] is described as follows: Cy5 fluorescence quenching or enhancement artefacts, artefact control for HCV NS3 helicase inhibitor project, biochemical, LOPAC1280 (AID 687037; call rule not given here). The settings on record: Cy5-DNA-NS3h complex fluorescence interference counterscreen. A general note: Counterscreens check selectivity or assay interference.
A short description of test [8]: phospholipid biosynthesis inhibitors in animal cells, primary screen, cell-based, LOPAC library, screen 4 (AID 1347384; call rule not given here). The settings on record: phospholipid biosynthesis inhibition screen, at 10 µM.
Test [9] can be described thus: viability rescue of complex I mutant cybrids, primary screen, cell-based, galactose medium, ATP luminescence (AID 1645843;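 active = z-score of at least 1.8 in each of two replicates, scored against plate mean and spread of sample wells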;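 note: positive z means more ATP and so rescue of galactose-driven cybrid death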). The settings on record: complex I mutant cybrid cells, 72 h, stronger effect = higher value.
Test [10] can be described thus: modifiers of HSF1 nuclear foci, imaging, Selleck Cancer Library (AID 1347162; in the data active = plate-normalised HSF1 focus index below about 0.46). The settings on record: human cells, at 10 µM; SSMD: measured here: HSF1 foci SSMD mean; cell count: measured here: cell number; plate-normalised HSF1 focus index: stronger effect = lower value.
Test [11] is described as follows: hESC survival regulators, cell-based (AID 493140; call rule not given here;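 note: cells exposed to compounds for four days before counting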). The settings on record: human embryonic stem cell survival screen; stronger effect = higher value.
Test [12] is described as follows: liver-stage malaria parasite growth inhibition, primary screen, cell-based, HepG2, luciferase luminescence, HepG2 viability (AID 624349; in the data active = parasite load remaining mostly below about 12%, no sharp cut-off; inactive = mostly above about 10%;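 note: 100% = mean of DMSO negative control wells on the same plate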). The settings on record: P. berghei liver stage in HepG2, luciferase luminescence, concentration not given here; parasite load remaining: stronger effect = lower value; viability: measured here: HepG2 viability without parasites.
Test [13] can be described thus: SU-DIPG-VI glioma cell viability, MIPE4.0 library, CellTiter-Glo luminescence, qHTS (AID 1347066; cut-off not given, nearly all actives have AC50 up to about 30 µM;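 note: cells exposed to compound for 48 hours before readout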). The settings on record: CellTiter-Glo ATP luminescence. For orientation: ATP-based viability assays read luminescence as a measure of living cells.
Test [14] in a line: inhibitors of Cryptococcus chitosan production, flow cytometry, Cibacron Brilliant Red staining (AID 1347148; call rule not given here;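 note: compound exposure lasted three days at 37 degrees C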). The settings on record: Cryptococcus neoformans chitosan, stronger effect = lower value; at 10 µM unless noted. A general note: A flow cytometer gives signals particle by particle.
The mark [15] stands for this setting: measured here: combination with cisplatin, at 0.5 µM.
Where [16] appears, read: measured here: combination with cisplatin, at 5 µM.
Setting [17] is: BGB combination, concentration series, at 5 µM.
[18] abbreviates: cisplatin combination, concentration series, at 5 µM.
[19] abbreviates: measured here: combo with BGB IC20, at 0.5 µM.
Setting [20] is: measured here: combo with cisplatin IC20, at 0.5 µM.

“And” between values parts separate entries of the source, which are not always exact repeats. Equal values may be shown once. Results filed as inconclusive are left out. The source made the active and inactive calls. Cut-off read from the data, not from the text of the source, unless noted: active = inhibition above about 80%; inactive = the rest.

`C=C1[C@H](CO)[C@@H](O)C[C@@H]1n1cnc2c(=O)[nH]c(N)nc21`: the inhibition – broadly, the change of the read-out against control, counted positive when it falls – in test [1] (at 0.5 µM) was -6.88% (inactive); in test [1] (setting [15]), -11.9%; in [1] (setting [16]) it was -13.1%; in test [2] (setting [17]), -20.8%; in [2] (at 0.5 µM), -14% (inactive); in test [2] (setting [18]) it was -7.68%. The inhibition is -13.6% (inactive) in test [3] (at 0.5 µM), -16.4% in test [3] (setting [19]) and -16.1% in test [3] (setting [20]).
With `CC(=O)Nc1ccc(C(=O)Nc2ccccc2N)cc1`, the inhibition was -12.7% (inactive) in test [1] (at 0.5 µM); -6.43% in test [1] (setting [15]); 50.6% in test [1] (setting [16]); 68.5% in [2] (setting [17]); -2% (inactive) in test [2] (at 0.5 µM); 75.2% in test [2] (setting [18]). Also, the inhibition in test [3] (at 0.5 µM) is 17% (inactive); in test [3] (setting [19]) it was 9.55%; in test [3] (setting [20]), 26.2%.
Regarding `N=C1CCCN1Cc1[nH]c(=O)[nH]c(=O)c1Cl`, the inhibition in test [1] (at 0.5 µM) is -11.5% (inactive); in test [1] (setting [15]), -21.1%; in test [1] (setting [16]), -54.2%; in [2] (setting [17]) it was 3.78%; in test [2] (at 0.5 µM), 4.18% (inactive); in test [2] (setting [18]), 25.3%. Also, the inhibition in [3] (at 0.5 µM) is 0.72% (inactive); in test [3] (setting [19]), 12.6%; in test [3] (setting [20]), -10.8%.
For the molecule `CCN1CCN(Cc2ccc(NC(=O)c3ccc(C)c(NC(=O)c4cncc(-c5cccs5)c4)c3)cc2C(F)(F)F)CC1`, in [4], the liver cell % of control was determined as 83.9% and the parasite % of control is 74.7% (inactive).
`CCCc1c(OCCCOc2ccc(OCC(=O)O)cc2)ccc(C(C)=O)c1O`: the period change in [5] was -0.235 h (inactive). For the same molecule, the inhibition in [6] is -1% (inactive). Besides, the fluorescence ratio (interference) in test [7] is 1 (inactive). Further, in test [8], the result was inactive. In test [9], the z-score was 1.51 (inactive).
Consider `c1ccc2c(-c3cnn4cc(-c5ccc(N6CCNCC6)cc5)cnc34)ccnc2c1`, for which, in [10], the SSMD is -18.9, the cell count came out at 2900 and the plate-normalised HSF1 focus index was 0.0271 (active).
Consider `CN(CCOc1ccc(C[C@H](Nc2ccccc2C(=O)c2ccccc2)C(=O)O)cc1)c1ccccn1`, for which the period change in test [5] is 0.085 h (inactive).
As to `COc1ccc(S(=O)(=O)N(CCO)c2ccccc2CN(C)C/C=C/c2ccc(Cl)cc2)cc1`, the survival in [11] was 106 (inactive). Also, in test [12], the parasite load remaining is 32.7% (inactive) and the viability (usually a read-out of living cells in per cent, often relative to untreated cells) came to 64.7%.
As to `NC1CCC(N[C@@H]2C[C@H]2c2ccccc2)CC1` (stereo partly specified), the inhibition in test [1] (at 0.5 µM) was -35.8% (inactive); in test [1] (setting [15]), -40%; in [1] (setting [16]) it was -27.2%; in [2] (setting [17]), -9.67%; in test [2] (at 0.5 µM), 0.86% (inactive); in test [2] (setting [18]) it was 21.2%. Also, the inhibition is 11.2% (inactive) in test [3] (at 0.5 µM), 8.8% in test [3] (setting [19]) and 10.6% in [3] (setting [20]).
Regarding `CN(C)C/C=C/C(=O)Nc1ccc(C(=O)Nc2cccc(Nc3ncc(Cl)c(-c4c[nH]c5ccccc45)n3)c2)cc1`, the inhibition in test [1] (at 0.5 µM) was 75.5% (inactive); in test [1] (setting [15]) it was 68.1%; in test [1] (setting [16]) it was 91.1%; in test [2] (setting [17]), 79.9%; in test [2] (at 0.5 µM) it was 84.7% (active); in test [2] (setting [18]), 86.1%. Further, the values for the inhibition in test [3] (at 0.5 µM), in test [3] (setting [19]) and in [3] (setting [20]) were 87.2% (active), 86.5% and 83.8%, respectively.
In the case of `CC(=O)[C@]1(N)Cc2c(O)c3c(c(O)c2[C@@H](O[C@H]2C[C@H](O)[C@H](O)CO2)C1)C(=O)c1ccccc1C3=O`, the inhibition was -4.05% (inactive) in [1] (at 0.5 µM); -9.33% in test [1] (setting [15]); 67% in test [1] (setting [16]); 117% in [2] (setting [17]); 13% (inactive) in test [2] (at 0.5 µM); 128% in test [2] (setting [18]). Also, the inhibition is 25.7% (inactive) in test [3] (at 0.5 µM), 27.9% in test [3] (setting [19]) and 27.1% in test [3] (setting [20]).
Regarding `COc1ccc(C(=O)C2CCN(CC(=O)N(Cc3nc4c(c(=O)[nH]3)COCC4)CC3CC3)CC2)cc1`, the inhibition in test [1] (at 0.5 µM) was -24% (inactive); in test [1] (setting [15]) it was -29.2%; in test [1] (setting [16]), -37.9%; in test [2] (setting [17]), 1.7%; in test [2] (at 0.5 µM), -0.47% (inactive); in test [2] (setting [18]), 18.5%. The inhibition in test [3] (at 0.5 µM) was 48.9% (inactive); in test [3] (setting [19]), 45.3%; in test [3] (setting [20]), 49.7%.
Turning to `C[C@@H](O)[C@@H]1NC(=O)[C@H](CCCCN)NC(=O)[C@@H](Cc2c[nH]c3ccccc23)NC(=O)[C@H](Cc2ccccc2)NC(=O)[C@@H](NC(=O)[C@H](N)Cc2ccccc2)CSSC[C@@H](C(=O)N[C@H](CO)[C@@H](C)O)NC1=O`, in test [12], the parasite load remaining was 22.8% (inactive) and the viability came out at 81.5%. Moreover, in [9], the z-score is 0.6 (inactive).
With `COc1cc(/C=C(\C#N)C(=O)Nc2nnc(C(F)(F)F)s2)ccc1OCc1ccc(C(F)(F)F)cc1C(F)(F)F`, the inhibition in test [6] was -5% (inactive). Further, the fluorescence ratio (interference) in test [7] was 1 (inactive). For the same molecule, the molecule was classed as inactive in test [8]. For the same molecule, in test [9], the z-score is 0.35 (inactive).
As to `O=C(NOCC(O)CO)c1ccc(F)c(F)c1Nc1ccc(I)cc1F` (stereo unspecified), in test [4], the liver cell % of control is 81.2% and 75.1% and 63.7%; the parasite % of control is 153% (inactive) and 268% (inactive) and 132% (inactive).
For `CN1CCN(c2ncc(-c3cc(Cl)cc(Cl)c3Cl)c(N)n2)CC1`, in test [13], the molecule was called inactive.
As to `CC(C)(C(=O)NCC(F)(F)C(F)(F)F)C(=O)N[C@@H]1C(=O)Nc2ccccc2-c2ccccc21`, in test [13], the outcome was inactive. Besides, in test [10], the SSMD was found to be 3.83, the cell count stood at 7550 and the plate-normalised HSF1 focus index is 1.24 (inactive).
As to `CNC(=O)c1ccc2c(C(=Nc3cccc(CN(C)C)c3)c3ccccc3)c(O)[nH]c2c1`, the call in test [13] was inactive.
Same read-out and setting: then `NS(=O)(=O)OC[C@@H]1C[C@@H](n2ccc3c(N[C@H]4CCc5ccccc54)ncnc32)C[C@@H]1O`, with “inactive”.
On to `C[N+](C)(C)CC(=O)O`, for which the molecule was called inactive in test [8].
Take `COc1ccc(CNC(=O)Nc2ncc([N+](=O)[O-])s2)cc1`: in test [12], the parasite load remaining is 31.3% (inactive) and the viability turned out to be 94.6%. Also, in [10], the SSMD turned out to be 1.38, the cell count is 7050 and the plate-normalised HSF1 focus index is 1.08 (inactive).
As for `O=[N+]([O-])c1ccc(-c2nc(-c3ccc(F)cc3)c(-c3ccncc3)[nH]2)cc1`, in test [12], the parasite load remaining was 29.6% (inactive) and the viability came out at 67.5%. Besides, the inhibition in [6] was 1% (inactive). Besides, the fluorescence ratio (interference) in test [7] was 1 (inactive). In test [8], the molecule was classed as inactive. In addition, the z-score in [9] is -0.155 (inactive).
For `CNC(=O)[C@H](Cc1c[nH]c2ccccc12)NC(=O)[C@@H](CC(=O)NO)CC(C)C`, the fold fluorescence in test [14] was 4.97 [at 128.7 µM] (inactive).
